For part of these data: Potency and affinity values are given separately.
Assays:
Staphylococcus aureus = assay: Antibacterial activity against Staphylococcus aureus MRSA ATCC 43300 (CO-ADD:GP_020); MIC in CAMBH media using NBS plates, by Resazurin F(560/590); format: functional; details: Concentration 20 uM, ASSAY_TEST Inhibition of Bacterial Growth, detection method Resazurin, Fluorescence (ex560/em590), MEDIA CAMHB, plate type 384well, CORNING #3640, time 18 hr
Acinetobacter baumannii = assay: Antibacterial activity against Acinetobacter baumannii ATCC 19606 (CO-ADD:GN_034); MIC in CAMBH media using NBS plates, by Resazurin F(560/590); format: functional; details: Concentration 20 uM, ASSAY_TEST Inhibition of Bacterial Growth, detection method Resazurin, Fluorescence (ex560/em590), MEDIA CAMHB, plate type 384well, CORNING #3640, time 18 hr
Escherichia coli = assay: Antibacterial activity against Escherichia coli ATCC 25922 (CO-ADD:GN_001); MIC in CAMBH media using NBS plates, by Resazurin F(560/590); format: functional; details: Concentration 20 uM, ASSAY_TEST Inhibition of Bacterial Growth, detection method Resazurin, Fluorescence (ex560/em590), MEDIA CAMHB, plate type 384well, CORNING #3640, time 18 hr
Klebsiella pneumoniae = details: Concentration 20 uM; ASSAY_TEST Inhibition of Bacterial Growth; detection method Absorption (OD600); MEDIA CAMHB; plate type 384well; NBS; CORNING #3640; time 18 hr
Candida albicans = details: 20 µM
Cryptococcus neoformans = details: Concentration 20 uM; ASSAY_TEST Inhibition of Fungal Growth; detection method Resazurin; Absorption (OD600-OD570); plate type 384well; NBS; CORNING #3640

| SMILES | Inhibition (Staphylococcus aureus) [%] | Inhibition (Acinetobacter baumannii) [%] | Inhibition (Escherichia coli) [%] | Inhibition (Klebsiella pneumoniae) [%] | Inhibition (Candida albicans) [%] | Inhibition (Cryptococcus neoformans) [%] |
| --- | --- | --- | --- | --- | --- | --- |
| CC(C)NC(=O)Nc1cccc(Cl)c1 | 12.4 | 7.15 | 6.41 | 8.52 | -1.88 | -9.01 |
| NC(=S)N/N=C/c1cc(-c2cccc(N)c2)ccn1 | -5.52 | 27.53 | 11.56 | 45.35 | 1.87 | -12.06 |
| Oc1cc(-n2cccn2)c(O)cc1-n1cccn1 | 6.47 | 8.87 | -3.84 | 16.86 | 25.5 | -4.6 |
| Cn1c(=O)c2c(nc(Oc3ccccc3)n2C)n(C)c1=O | 7.55 | 11.19 | -2.76 | 19.27 | 7.25 | -3.63 |
| Clc1nnc2c3ccccc3ccn12 | -3.22 | 2.03 | 3.3 | 8.71 | 1.01 | -9.43 |
| Cc1cc(OCCCCOc2ccc(C#N)cc2)ccc1[N+](=O)[O-] | 20.1 | 6.74 | 2.94 | 7.99 | 7.31 | -12.2 |
| O=C(O)C(Cc1c[nH]c2ccccc12)N1C(=O)c2ccccc2C1=O (stereo not given) | 3.51 | 4.73 | -5.16 | 9.04 | 3.93 | 13.59 |
| O=C(/C=C/c1ccc(Cl)s1)c1ccc(Cl)s1 | 14.77 | 5.48 | -1.03 | 0.02 | 4.39 | -6.98 |
| CN(C)c1ccc(/C=C/C(=O)c2cc(Cl)ccc2O)cc1 | 14.9 | -19.64 | 10.48 | 1 | 8.13 | -6.08 |
| O=C(NC1CCCCC1)c1cc2ccccc2cc1O | 11.46 | 7.31 | 4.75 | 14.67 | 0.86 | -3.07 |
| COc1ccc2c3c([nH]c2c1)[C@H]1C[C@H]2[C@H](C[C@@H](O)[C@H](OC)[C@H]2CO)CN1CC3 | 17.92 | 7.85 | -1.49 | 7.11 | -0.63 | -8.29 |
| NC(=O)c1nc2c([nH]c1=O)CCCC2 | 15.95 | -15.59 | 13.49 | -0.68 | -0.94 | -4.35 |
| C#Cc1cccc(NC(=O)c2ccc(Cl)cc2Cl)c1 | 1.84 | -16.25 | 7.38 | 6.81 | 7.69 | -7.06 |
| CC1=C(O)C(=O)C(c2c(C)cc(C)c(Br)c2C)=C(O)C1=O | 15.91 | 1.25 | 4.64 | 20.53 | 19.7 | -3.3 |
| CC(C)(C(N)=O)c1ccccc1 | 17.59 | -10.23 | 13.36 | 17.26 | -1.04 | -2.3 |
| CC(=O)CC(=O)Nc1ccc2ccccc2c1 | -8 | 10.6 | 5.41 | 9.32 | 7.43 | -13.72 |
| Cc1cccn2c(S)nnc12 | 10.19 | -5.53 | 13.03 | 17.76 | 5.89 | -6.48 |
| Oc1ncc(I)cc1I | 37.5 | 6.08 | 2.67 | 22.74 | 4.4 | 23.72 |
| CCOC(=O)N1CCc2cc(OC)c(OC)c3c2c1cc1cc(OC)c(OC)cc13 | -2.61 | -15.62 | 19.24 | 9.85 | 5.76 | -3.38 |
| N#CC1C=Cc2c(ccc3ccccc23)N1C(=O)c1ccccc1 (stereo not given) | 29.76 | -9.2 | 7.35 | 24.48 | 11.9 | 2.44 |
| CC(C)COc1nc2c(c(=O)n(C)c(=O)n2C)n1C | -1.72 | 11.63 | 12.8 | 5.36 | 2.67 | -14.97 |
| O=C(O)c1ccc2c(c1Sc1ccccc1)C(=O)c1ccccc1C2=O | -2.35 | 11.62 | -1.12 | 2.65 | 1.7 | -3.15 |
| O=S(=O)(O)c1ccc(/N=N/c2ccccc2)cc1 | -3.11 | 7.18 | 5.47 | 7.84 | 2.54 | -15.64 |
| [O-]/[N+](=C\c1ccccc1)CC1(O)CCCCC1 | 12.91 | 10.28 | 21.78 | 2.39 | 5.54 | 9.39 |
| Nc1ccnn1-c1ccccc1 | 7.55 | -6.56 | 2.95 | 26.2 | 2.01 | -2.01 |

| SMILES | Inhibition (Staphylococcus aureus) [%] | Inhibition (Acinetobacter baumannii) [%] | Inhibition (Escherichia coli) [%] | Inhibition (Klebsiella pneumoniae) [%] | Inhibition (Candida albicans) [%] | Inhibition (Cryptococcus neoformans) [%] |
| --- | --- | --- | --- | --- | --- | --- |
| Oc1ccc2ccccc2c1/N=N/c1ccc(F)cc1 | 3.11 | 4.07 | -0.77 | 13.5 | -3.66 | -8.4 |
| Sc1ncnc2c1ncn2C1CCCC1 | 12.18 | -2.05 | 10.82 | 10.23 | 3.52 | -6.41 |
| NS(=O)(=O)c1ccc(Nc2ccccc2)c([N+](=O)[O-])c1 | 4.64 | 12.63 | -4.87 | 9.32 | 7.16 | -1 |
| C#CCCOC(=O)Nc1ccccc1 | 2.35 | -10.74 | 7.7 | 4.67 | 2.19 | -13.66 |
| CCNc1nc(Cl)nc(-c2cn(-c3ccccc3)c3ccccc23)n1 | 17.23 | 12.81 | 4.37 | 13.6 | 0.17 | -5.12 |
| NC1=NC(Nc2ccccc2)=NC(c2ccccc2)N1 (stereo not given) | 10.62 | 4 | 5.99 | 5.54 | 6.21 | -14.92 |
| Cc1c(O)cnc2nn(-c3ccccc3)c(=N)n12 | 11.23 | 10.25 | 2.75 | 9.94 | 3.98 | -5.13 |
| CS(=O)(=O)Oc1ccc(Br)c2cccnc12 | 10.68 | 10.16 | 3.51 | 19.67 | 4.07 | -11.45 |
| COC1=CC(C)C2CC3OC(O)CC4C(C)=C(OC)C(=O)C(C2(C)C1=O)C34C (stereo not given) | 7.24 | 8.28 | -3.89 | 9.99 | 3.92 | 7.39 |
| NNC(=O)CNC(=O)Nc1nnc(S)s1 | 1.09 | 15.79 | -4.75 | 16.78 | 2.5 | -8.13 |
| O=c1[nH]c(=O)n2ncnc2[nH]1 | 16.94 | -11.21 | 5.82 | 7.37 | -1.3 | -10.02 |
| c1cc2c3c(cccc3c1)NC1(CCC3(CC1)Nc1cccc4cccc(c14)N3)N2 | 1.15 | 7 | 12.93 | 19.89 | 2.38 | -5.58 |
| CC(=O)OCc1cc(-c2nc3ccccc3nc2O)nn1-c1ccc(Cl)cc1 | 8.25 | 12.91 | -18.97 | 4.82 | 4.91 | 44.96 |
| Nc1nc2c[nH]c(N)nc-2n1 | -4.21 | 2.13 | 5.84 | 7.49 | 3.2 | -2.1 |
| COCC(O)Cn1ccnc1[N+](=O)[O-] (stereo not given) [MISONIDAZOLE] | -3.32 | 6.49 | 6.97 | 11.9 | 1.35 | -12.64 |
| CCOC(=O)c1nn(-c2ccccc2)cc1O | -14.3 | -10.69 | -0.72 | -1.36 | 0.93 | -2.21 |
| OC1(Cc2ccccc2)CCNCC1 | 8.09 | -10.57 | 6.88 | 12.17 | 7.54 | -0.07 |
| CC1=CC(C)(C(Cl)(Cl)Cl)C(C)=C/C1=N/O (stereo not given) | 1.65 | -20.29 | 8.83 | 12.76 | 4.85 | -11.97 |
| N#Cc1ccc(NC2c3ccccc3CC2O)cc1 (stereo not given) | -13.68 | -7.5 | -15.24 | 3.05 | 0.94 | 8.31 |
| CS(=O)(=O)O.Cc1cc2c(cc1[N+](=O)[O-])NC(CNC(C)C)CC2 (stereo not given) | 12.97 | 12.49 | 3.18 | 6.82 | -0.29 | -5.85 |
| Nc1ccccc1Sc1cc(Cl)nnc1Cl | 10.59 | -10.6 | 6.4 | 13.76 | 6.84 | -6.72 |
| Cc1nc2[nH]c(=O)n(O)c(=O)c2s1 | 4.12 | -18.15 | 5.04 | 12.49 | 3.41 | -6.64 |
| CCc1oc2ccccc2c1C(=O)c1cc(Br)c(O)c(Br)c1 [BENZBROMARONE] | -12.4 | -9.24 | 7.93 | 12.45 | 9.57 | -6.93 |
| C=C(C)C/N=C/C1(C)CCC(C)=CO1 (stereo not given) | -0.35 | 0.87 | -9.37 | 5.17 | 1.63 | 19.3 |
| O=C(O)c1ccc(OCCOc2ccccc2)cc1 | -1.13 | -7.25 | 7.53 | 15.54 | 7.45 | -11.92 |
